# Compound activity from PubChem.
# Gal4-VP16 FLuc – inhibits Gal4-VP16 luciferase reporter, ROR gamma counter-screen; AID 2546; Drosophila S2 Gal4-VP16 UAS-luciferase, luminescence, 20 h; 3.5% of 310,000 active; Potency, µM (series often up to 53.6 µM), hits mostly inhibitors;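 further: Gal4-VP16 expression switched on by copper sulfate through the metallothionein promoter; nearly all actives have a fitted effect of over 50% in size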
# PLK1 PBD block – inhibitors of human PLK1 polo-box domain binding | Potency, µM, most hits filed as inhibitors | Plk1 PBD binding of FITC phosphopeptide, fluorescence polarization | P53350 | AID 720504 | 2.8% of 360,000 active; further: series mostly up to about 57 µM; nearly all actives have a fitted effect of over 65% in size
# Target sequence (P53350 whole entry, looked up, the tested form may be a part): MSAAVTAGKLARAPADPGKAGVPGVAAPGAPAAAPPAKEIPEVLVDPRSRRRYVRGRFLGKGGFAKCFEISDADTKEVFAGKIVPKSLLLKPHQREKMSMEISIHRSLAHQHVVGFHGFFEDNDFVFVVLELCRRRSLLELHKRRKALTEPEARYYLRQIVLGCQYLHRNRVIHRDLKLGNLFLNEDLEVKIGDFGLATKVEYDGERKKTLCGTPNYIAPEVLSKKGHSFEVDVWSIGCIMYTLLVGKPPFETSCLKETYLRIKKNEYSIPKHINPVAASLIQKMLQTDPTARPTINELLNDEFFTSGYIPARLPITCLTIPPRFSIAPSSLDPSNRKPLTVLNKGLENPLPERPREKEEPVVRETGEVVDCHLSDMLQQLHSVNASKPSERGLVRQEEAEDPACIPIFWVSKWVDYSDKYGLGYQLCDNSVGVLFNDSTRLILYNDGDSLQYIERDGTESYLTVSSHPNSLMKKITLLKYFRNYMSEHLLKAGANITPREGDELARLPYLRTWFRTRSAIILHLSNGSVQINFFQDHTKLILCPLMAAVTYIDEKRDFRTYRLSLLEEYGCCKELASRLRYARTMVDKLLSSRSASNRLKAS
# ALDH1A1 inh – ALDH1A1 (human) enzyme inhibition; P00352; Purified ALDH1A1, NADH fluorescence, propionaldehyde substrate; Potency, µM (top dose mostly 75.3 µM), most hits filed as inhibitors; 7.3% of 220,000 active; AID 1030; active means well fitted inhibition curve with a large enough effect, not every such curve was filed as active; inconclusive means small, poorly fitted or top-dose-only effect, or another doubt; inactive means no such curve, though single readings can be large or run the other way
# RORg inh – blocks mouse ROR gamma transcriptional activity. Potency, µM (top dose mostly 53.6 µM), actives largely listed as inhibitors. P51450. Drosophila S2 Gal4-RORgamma UAS-luciferase reporter, 20 h. AID 2551. 5.4% of 310,000 active; further: nearly all actives have a fitted effect of over 60% in size
#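 In this cell-based reporter format, copper sulfate (700 uM final) drives Gal4–ROR gamma fusion expression from a metallothionein promoter in Drosophila Schneider cells; compounds preincubated 1 hr, reporter read after 20 hr at ambient temperature.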
# Sfp inh – Sfp phosphopantetheinyl transferase inhibition; AID 1490; Potency, µM, usual class: inhibitors; Biochemical Sfp PPTase activity, qHTS; 3.5% of 310,000 active;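 further: the enzyme is Sfp with the accession as filed and its product quenches rhodamine fluorescence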
#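 Step 1, compound plus 15 nM Sfp-PPTase, 15 min, room temperature. Step 2, add rhodamine-CoA (5 uM) and BHQ-2-YbbR (12.5 uM). Step 3, read 525/598 nm fluorescence at 0 and 30 min.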
# A number is an active result; . = inactive; ? = inconclusive; / = not tested or not shown; ! = repeats disagree; [ ] = dose if it differs, or a comment. This is a sample that favours compounds with a hit; in the whole collection about 12% have one here. Unless noted, the call rests on the fitted dose curve; in most records, active means well fitted curve in the direction sought with a large enough effect; inconclusive means small, poorly fitted or top-dose-only effect, or another doubt; inactive means no such curve, though single readings can be large; an effect the other way counts as inactive or inconclusive.
SMILES,Gal4-VP16 FLuc,PLK1 PBD block,ALDH1A1 inh,RORg inh,Sfp inh
Cc1ccc(/C=C2/C(=O)NC(=O)N(CCc3ccc(F)cc3)C2=O)s1,.,0.95µM,?,.,.
COc1ccc(-c2cc(C(F)(F)F)n3nc(C(=O)N4CCC5(CC4)OCCO5)cc3n2)cc1OC,.,.,10µM,.,.
FC(F)(F)c1nc2ccc(SSc3ccc4nc(C(F)(F)F)[nH]c4c3)cc2[nH]1,/,/,2.24µM,/,/
CC(C)(C#N)O[C@H]1OC(CO)C(O)C(O)C1O (stereo partly drawn),.,/,.,.,.
Cc1cc(C)nc(/N=C/c2c(O)n(C)c(=O)n(C)c2=O)n1,?,/,?,.,.
Cc1ncc(CN2CC=C(c3ccccc3)CC2)c(N)n1,.,/,?,?,.
CC1(C)C(C=C(Cl)Cl)C1C(=O)OC(C#N)c1cccc(Oc2ccccc2)c1 (stereo not drawn),.,/,25µM!,.,.
c1ccc2c(CCNC3CCCCC3)c[nH]c2c1,.,.,?,.,50µM
CN(C)CCC=C1c2ccccc2CCc2ccccc21,.,.,17.8µM!,.,?
COC1=CC(=O)O[C@@H](/C=C/c2ccccc2)C1,.,.,12.6µM,.,/
N#CC1=C(N)Oc2n[nH]c(-c3cccs3)c2C1c1ccsc1 (stereo not drawn),.,27µM,.,.,.
C/C(=N\Nc1ccccc1)c1c(O)n(C)c(=O)n(C)c1=O,.,.,25µM,.,?
O=C(Nc1ccccc1-c1ccc(Cl)cc1)c1cccnc1Cl,.,/,/,.,.
O=C1NC(=O)N(Cc2ccco2)C(=O)/C1=C/C=C/c1ccco1,.,1.2µM,/,.,.
CCOP(=S)(OCC)Oc1ncn(-c2ccccc2)n1,?,/,/,.,?
CCCCC1C(=O)NC(=S)NC1=O,.,/,31.6µM,.,10µM
Cc1cc(/C=C2\C(=O)NC(=O)N(Cc3ccco3)C2=O)c(C)n1-c1ccc(C(=O)O)cc1,.,?,/,.,.
O=[N+]([O-])c1ccc(N(CCO)CCO)c2c1no[n+]2[O-],/,.,/,/,/
CC1=CC(c2ccccc2)NC(=S)N1 (stereo not drawn),?,?,7.08µM,11.2µM,?
Clc1ccc(C(c2ccc(Cl)cc2)C(Cl)Cl)cc1,.,/,.,.,/
CCOC(=O)c1c(/N=C/c2c(O)n(-c3ccc(F)cc3)c(=S)[nH]c2=O)sc2c1CCCC2,.,.,18µM,.,.
CC1CCc2c(sc3nc(CSc4n[nH]c(N)n4)[nH]c(=O)c23)C1 (stereo not drawn),.,.,?,.,.
Cc1onc(-c2ccccc2)c1C(=O)NC1C(=O)N2C(C(=O)O)C(C)(C)S[C@@H]12 (stereo partly drawn),.,/,.,.,.
O=C(c1ccco1)N1CCC2(CC1)CN(Cc1ccncc1)C2,.,/,12.6µM,?,.
O=C1NC(=O)C(=Cc2ccc(-c3ccc(S(=O)(=O)N4CCOCC4)cc3)o2)C(=O)N1,.,2.7µM,/,.,8.9µM
SMILES,Gal4-VP16 FLuc,PLK1 PBD block,ALDH1A1 inh,RORg inh,Sfp inh
CNC(=O)Oc1cccc(-c2cn3cc(Cl)ccc3n2)c1,5.01µM,.,?,.,.
S=c1[nH]nc(-c2ccn[nH]2)n1-c1ccccc1Cl,.,?,/,?,56µM
COC(=O)C12CC3=CCC4C(=O)N(c5ccccc5)C(=O)C4C3Cc3ccccc3[C@@H]1CNC2=O (stereo partly drawn),.,/,.,.,.
O=C1NC(=O)N(Cc2ccc(F)cc2)C(=O)/C1=C/c1cccs1,.,0.75µM,28µM,.,45µM
CCN1CCN(CC(c2ccccc2)c2ccccc2)CC1,.,.,/,20µM,.
C=C1[C@@H]2C[C@@]3([C@H]1O)[C@H]1C[C@@H]4[C@@]5(C)CC[C@H](O)[C@]4([C@H]1N(CC)C5)[C@H]3C[C@H]2O,.,/,.,.,.
O=C(NN=Cc1ccc(N(CCCl)CCCl)cc1)c1cccc([N+](=O)[O-])c1,/,.,/,/,/
CN(Cc1ccc(OC(F)F)cc1)Cc1nc2c(Br)cc(Br)cc2c(=O)[nH]1,13µM,.,.,3.2µM,.
Cc1cc(C)nc(OC(=O)c2ccc(Cl)cc2Cl)n1,.,/,.,.,.
CCCCCCCn1c(=O)c(C(=O)Nc2cnccn2)c(O)c2ccccc21,.,.,/,.,.
Cc1ccc(-c2cc(-c3ccc(C)cc3)[n+](-c3ccc(C(=O)O)cc3)c(-c3ccc(C)cc3)c2)cc1,/,.,/,/,/
O=C(c1cc2ccccn2n1)N1CCC2(CC1)OCCO2,.,.,?,.,.
CCOC(=O)c1ccc(N=Cc2c(O)n(-c3ccc(OC)cc3)c(=S)[nH]c2=O)cc1,?,.,?,.,.
Cc1nn(CCc2n[nH]c(=S)n2-c2cccc(Cl)c2)c(C)c1[N+](=O)[O-],.,.,?,?,.
COc1ccc2[nH]cc(CCN)c2c1,.,.,.,.,.
c1cncc(C2CCCCN2Cc2ccc3c(c2)OCO3)c1 (stereo not drawn),.,.,.,.,.
CN(C)c1ccc(C(=O)c2ccc(N(C)C)cc2)cc1,.,.,28.2µM,.,.
CN1CCc2cc(O)cc3c2C1Cc1ccc(O)c(O)c1-3 (stereo not drawn),/,/,?,/,40µM
C[C@]12CC[C@H](O)C[C@H]1CC[C@@H]1[C@@H]2CC[C@]2(C)[C@@H](C3=CC(=O)OC3)CC[C@]12O,/,.,/,/,/
O=C(c1ccco1)N1CCC[C@@]2(CCN(Cc3ccncc3)C2)C1,.,/,10µM,.,?
C[C@@H]1O[C@@H](O[C@H]2C[C@@H](O)[C@@]3(CO)[C@H]4[C@H](O)C[C@]5(C)[C@@H](C6=CC(=O)OC6)CC[C@]5(O)[C@H]4CC[C@@]3(O)C2)[C@@H](O)[C@H](O)[C@H]1O,.,/,.[13.5 µM],.[10 µM],.
CC(C)(OO)c1ccccc1,?,/,?,.,/
O=C1NC(=O)N(Cc2ccccc2)C(=O)/C1=C\C=C\c1ccco1,.[10 µM],.,3.2µM,?,.
CCOP(=O)(OCC)C(NC(=O)c1cccc(C)c1)C(Cl)(Cl)Cl (stereo not drawn),.,.,.,.,.
CC[N@+]1(C)CCC[C@@H](OC(=O)C(O)(c2ccccc2)c2ccccc2)C1,.,/,.,.,.
SMILES,Gal4-VP16 FLuc,PLK1 PBD block,ALDH1A1 inh,RORg inh,Sfp inh
Cc1cc(/C=C2\C(=O)NC(=O)N(c3cccc(F)c3)C2=O)c(C)n1-c1ccc(C(=O)O)c(Cl)c1,.,.,/,.,.
O=c1[nH]c(O)c(N=Nc2cc([N+](=O)[O-])ccc2O)c(=O)[nH]1,.,.,20µM,.,.
CCN1C[C@]2(C)CC[C@H](OC)[C@@]34[C@@H]2[C@H](OC(C)=O)[C@]2(OCO[C@@]25C[C@@H](OC)[C@@H]2C[C@@]3(O)[C@H]5[C@@H]2OC)[C@H]14,.,/,.,.,.
C=CCN1C(=O)NC(=O)/C(=C/c2c(CCN(C)C(=O)c3ccccc3)cc3c(c2OC)OCO3)C1=O,.,23.8µM,/,.,.
Cc1ccc2c(c1)C1(CCN(CCc3nc(-c4ccccc4)oc3C)CC1)OC(=O)N2,.,/,/,.,.
COP(N)(=O)SC (stereo not drawn),.,/,.,.,.
CN(C)c1ccc(CCN2CCOCC2)cc1,/,.,/,/,/
